From PubChem
An excerpt weighted towards active compounds, which were near 19% of everything screened.
DT40 TDP1 CPT – growth inhibition of DT40 Tdp1-/-;hTDP1 cells with camptothecin (screen for TDP1 inhibitors); chicken DT40 Tdp1-/-;hTDP1 cells + 20 nM CPT, ATP luminescence, 48 h; Potency, µM (doses to about 46.2 µM), for inactives: at the highest dose activity change, negative = growth inhibition, actives largely listed as inhibitors; actives 12% (n = 420,000); note: potency is the fitted concentration of half-maximal effect; nearly all actives have a fitted effect of over 55% in size
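Chicken DT40 Tdp1-/- cells stably complemented with human TDP1 were seeded at 400 cells/well in medium containing 20 nM camptothecin, exposed to pin-transferred compounds, and grown at 37 °C for at least 48 hr. Viability was read as ATP luminescence.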
HT1080NT lethal – kills 2HG-producing HT-1080-NT fibrosarcoma cells; HT-1080-NT fibrosarcoma viability, CellTiter-Glo ATP luminescence, 48 h; Potency, µM (titrated, usually from 46.1 µM), for the others: at the top dose activity, negative = less viability, usual class: cytotoxic; actives 1.6% (n = 360,000); AID 686970;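 note: NT is the 2HG producing partner of a matched IDH1 knockdown line; potency is the fitted concentration of half-maximal effect; 0% = DMSO-treated cells and -100% = media-only wells without cells; nearly all actives have a fitted effect of over 55% in size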
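Viability of the 2HG-overproducing fibrosarcoma line after 48 hours of compound exposure at 37 degrees C was determined by luminescence with CellTiter-Glo, and concentration-effect curves were then fitted and categorized.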
ELG1 repair inh – ELG1-dependent DNA repair inhibition; actives 2.3% (n = 330,000); Potency, µM (doses to about 46.1 µM), without a hit: top-dose activity change, negative = inhibition, actives largely listed as inhibitors; HEK293T ELG1-luciferase reporter, luminescence, 16 h; DNA damage induced by 5-fluorouridine; note: potency is the fitted concentration of half-maximal effect; nearly all actives have a fitted effect of over 55% in size
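Reporter activity after DNA damage by 5-fluorouridine is monitored. Compound-treated cells incubate 16 hr at 37 °C, then ONE-Glo is added for 30 min before luminescence reading.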
TDP1 cell noCPT – qHTS for Inhibitors of human tyrosyl-DNA phosphodiesterase 1 (TDP1): qHTS in cells in absence of CPT; DT40 Tdp1-/- hTDP1 cells, no CPT, ATP luminescence, 48 h; Potency, µM (doses to about 46.2 µM), without a hit: top-dose activity change, negative = growth inhibition, hits mostly inhibitors; actives 15% (n = 420,000); note: potency is the fitted concentration of half-maximal effect; nearly all actives have a fitted effect of over 55% in size
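Seeded 400 DT40-hTDP1 cells/well (vehicle DMSO, no 20 nM CPT); pinned compounds; ≥48 hr at 37 °C; CellTiter-Glo luminescence as viability measure.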
HT1080 IDH1KD tx – HT-1080 IDH1 knockdown cell toxicity (counter line); actives 2% (n = 360,000); Potency, µM (series often up to 46.1 µM), inactives show top-dose activity, negative = toxicity, most hits filed as cytotoxic; HT-1080 IDH1 knockdown viability, ATP luminescence, 48 h;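 note: potency is the fitted concentration of half-maximal effect; 0% = DMSO wells and -100% = cell-free medium wells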
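After a 2 h attachment period, IDH1KD HT-1080 cells took pin-transferred compound for 48 h at 37 °C; ATP-based luminescence after 10 min room-temperature reagent incubation reported viability.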
IL1B secr inh – inflammasome signaling inhibition, IL-1 beta readout; THP-1 LPS/ATP IL-1B secretion, AlphaLISA, 16 h; hits give low values; activity change, % at 57.5 µM; actives 4.7% (n = 360,000); AID 743279; in the data active = activity change below about -50%; inconclusive = mostly about -30% to -49%
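Secreted IL-1B measured by AlphaLISA bead assay after 16 h compound exposure of THP-1 cells; compounds (final up to 57.5 uM) added 1 h before LPS (250 ng/mL) and ATP (1.25 mM) stimulation; lower signal means less secretion.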
Active calls of the source: *; ? = inconclusive; / = not tested or not shown; [ ] = dose if it differs, or a comment. Unless noted, calls come from the whole dose curve; as a rule, active = well fitted curve in the direction sought with a large enough effect; inconclusive = small, poorly fitted or top-dose-only effect, or another doubt; inactive = no such curve, though single readings can be large; an effect the other way counts as inactive or inconclusive. Unless noted, % is set by controls: 0 for no effect and ±100 for the full control effect.

SMILES | DT40 TDP1 CPT | HT1080NT lethal | ELG1 repair inh | TDP1 cell noCPT | HT1080 IDH1KD tx | IL1B secr inh
Cc1cc(Br)c(NC(=O)CN2CC=C(c3ccccc3)CC2)c(Br)c1 | 1.1% | -6.7% | ? | ? | -4.6% | -27.6
C[C@@H](Cc1cccc(C(F)(F)F)c1)NCCCc1ccccc1 | 13.3µM* | / | / | 13.3µM* | / | /
COC(=O)C1=C(c2ccc3ccccc3c2)C[C@@H]2CC[C@H]1N2C(=O)N1CCCCC1 | 2.31µM* | -0.2% | -16.9% | 1.84µM* | -10.5% | 17.0
COC(=O)C1=C(c2ccc3ccccc3c2)C[C@@H]2CC[C@H]1N2C(=O)N1CCCC1 | 2.91µM* | -8.6% | -12.2% | 3.26µM* | -17.8% | -7.8
COc1ccc(OC)c(N2C(=O)NC(=O)/C(=C/c3ccc([N+](=O)[O-])s3)C2=O)c1 | 16.4µM* | -0.9% | -5.6% | 16.4µM* | -27.7% | -73.2*
Cc1ccc(-c2cc(-c3ccccc3)cc(-c3ccccc3)[n+]2-c2ccc(C(=O)O)cc2)cc1 | -2.8% | 13.6% | -0.6% | 2.6% | 9.5% | 15.8
CCN(CC)c1ccc(CN(C)CCc2ccc(OC)c(OC)c2)cc1 | 23.1µM* | -3.5% | 9.4% | ? | -26.7% | -11.6
CC[C@]12C=CCN3CCC4(c5cc(Br)c(OC)cc5N(C)C4[C@@](O)(C(=O)OC)[C@@H]1OC(C)=O)C32 (some centres not stated) | ? | -11.7% | -9.5% | ? | 2.4% | 0.5
CN(C)CCO | -7.9% | / | / | 8.9% | / | /
CC(C)CN1CCC2(CC1)CCN(S(C)(=O)=O)CC2 | ? | / | / | 9.2% | / | /
CC(C)CNC(=O)c1c(N)n(Cc2ccco2)c2nc3ccccc3nc12 | ? | ? | 25.9µM* | ? | ? | -72.8*
NCC[C@H](O)C(=O)N[C@@H]1C[C@H](N)[C@@H](O[C@H]2O[C@H](CN)[C@@H](O)[C@H](O)[C@H]2N)[C@H](O[C@@H]2O[C@H](CO)[C@@H](O)[C@H]2O)[C@H]1O | -3.9%[21.1 µM] | / | / | -0.8%[21.1 µM] | / | /
COCCOC(=O)c1c(N)n(Cc2ccc(OC)cc2)c2nc3ccccc3nc12 | ? | -17.5% | 14.6µM* | 20.6µM* | -10.7% | -26.3
O=C(COc1ccc(Br)cc1)N1CCN(C2CCCC2)CC1 | -7.8% | -0.8% | 7.7% | 0.7% | -4.0% | -0.5
C=CC1CN2CCC1CC2C(OC(C)=O)c1ccnc2ccc(OC)cc12 (configuration not stated) | -0.7% | 1.3% | 1.8% | -7.5% | -1.7% | -15.9
NC(=O)CSP(=O)(c1ccccc1)c1ccccc1 | -23.2% | -8.1% | 6.7% | -23.4% | -20.7% | -14.6
C/C(=C\c1ccc(N(C)C)cc1)[N+](=O)[O-] | 4.11µM* | 11.2µM* | ? | 4.11µM* | 6.31µM* | -106.6*
Cn1c(=O)n(C)c2cc(CNCCc3ccc(F)cc3)ccc21 | 16.4µM* | / | / | 25.9µM* | / | /
Fc1ccc(C2=CCN(C(c3cccs3)c3nnnn3CCc3ccccc3)CC2)cc1 (configuration not stated) | ? | 1.0% | ? | ? | -0.5% | -60.6*
CC(=O)c1cccc(OCC(O)CN2CC=C(c3ccccc3)CC2)c1 (configuration not stated) | ? | -0.5% | -19.8% | 16.4µM* | 17.0% | -2.3
C[C@]12CCC3C(CC[C@]4(O)CC(O)CC[C@@]34C=O)[C@]1(O)CCC2C1=CC(=O)OC1 (some centres not stated) | 10.2% | / | / | -20.9% | / | /
C=CCNC(=O)c1c(N)n(CCN2CCOCC2)c2nc3ccccc3nc12 | -9.4% | ? | -29.3% | -22.5% | -26.6% | ?
O=C1NC(=O)C(=Cc2ccc(N3CCOCC3)cc2)C(=O)N1 | -11.7% | 17.2% | 4.9% | -20.9% | 4.8% | -12.3
O=C(Nc1ccc(F)c([N+](=O)[O-])c1)N1C[C@H]2C[C@@H](C1)c1cccc(=O)n1C2 | -29.7% | 0.9% | 15.2% | 20.4% | 4.2% | -27.0
CC(=O)C1CCC2C3CCC4CC(O)CCC4(C)C3CC(O)C12C (configuration not stated) | 10.5% | / | / | -21.6% | / | /
SMILES | DT40 TDP1 CPT | HT1080NT lethal | ELG1 repair inh | TDP1 cell noCPT | HT1080 IDH1KD tx | IL1B secr inh
CC12CCC3C(CCCC4CC(=O)CCC43C)C1CCC2O (configuration not stated) | -29.5% | 9.1% | / | ? | 9.8% | 3.5
Cc1nn(CCC#N)c2c1P(=S)(N1CCCC1)OC(c1ccc(F)cc1)=N2 (configuration not stated) | 29.1µM* | -1.2% | -1.1% | ? | 2.9% | 13.2
Nc1c(Cl)cc([N+](=O)[O-])cc1Cl | 15.7% | / | 10.4% | 2.8% | / | -27.1
CCOc1ccc(OC(=O)c2ccc3c(=O)n4c(nc3c2)CCC4)cc1 | ? | -3.2% | -3.0% | ? | -9.5% | -2.1
CCCCC1C(=O)NC(=S)N(C)C1=O (configuration not stated) | 3.6% | 6.8% | / | -8.9% | 21.0% | 22.8
CC(C)(C)n1nnnc1C(CCc1ccccc1)N1CCC2(CC1)C(=O)NCN2c1ccccc1 (configuration not stated) | 20.6µM* | ? | / | 14.6µM* | ? | -60.5*
Cc1cccc(NC(=O)CSc2nnc([C@@H](N)Cc3c[nH]c4ccccc34)o2)c1C | -12.0% | -2.7% | ? | ? | -1.3% | -23.6
CN(C)P(=O)(N(C)C)N1CC1 | -16.1% | 6.8% | / | -3.5% | 9.8% | -5.5
CC(=O)C1CCC2C3CCC4=CC(=O)CC[C@@]4(C)C3CC[C@]12C (some centres not stated) | 13µM* | / | / | 14.6µM* | / | /
Oc1cccc2cccnc12 | 3.26µM* | / | ? | 2.59µM* | / | /
CCC1=C(C)C(N2CCOCC2)=NP(N2CCOCC2)(N2CCOCC2)=N1 | 14.8% | 13.3% | 0.0% | 8.2% | 13.4% | 0.7
COc1cc(/C=C2\C[C@H]3[C@@H]4CC=C5C[C@@H](N6CCCC6)CC[C@]5(C)[C@H]4CC[C@]3(C)[C@H]2O)cc(OC)c1OC | 14.6µM* | -10.6% | / | 5.17µM* | -22.0% | -10.2
CN1CCN(Cc2ccccc2Sc2ccccc2)CC1 | ? | -4.6% | -3.1% | ? | -1.0% | -80.0*
Cn1c(O)c(Cc2cccc(Cl)c2Cl)c(=O)n(C)c1=O | -6.7% | 4.6% | -0.3% | 10.8% | 7.3% | 10.1
COc1cc(CC(=O)N2C[C@H]3C[C@@H](C2)c2cccc(=O)n2C3)cc(OC)c1OC | 3.9% | 19.4% | 12.4% | -0.1% | 6.0% | 0.0
